The list is not random: actives were taken first. Their share in the collection is about 1.8%.
FAK inh – blocks human focal adhesion kinase activity; Q05397; biochemical FAK kinase activity assay; inhibition, %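 (tested at 7 µM)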; 0.84% of 97,000 active; AID 727; in the data active = inhibition above about 19%;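 note: 0% = DMSO and 100% = reference compound high control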
Mac1 fbg enh – enhancers of human CD11b/CD18 binding to fibrinogen; P05107+P11215; K562 CD11b/CD18 adhesion to fibrinogen, ATPlite luminescence; activation, % at 10 µM; 0.07% of 93,000 active; AID 1499;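 active = 10 µM primary screen giving 50% or more activity, confirmed by 40% or more on retest at that dose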
CD11b adhes inh – CD11b/CD18-fibrinogen binding inhibition; K562 CD11b/CD18 adhesion to fibrinogen, ATPlite luminescence; Mn2+ added to activate the integrin; 0.54% of 93,000 active; inhibition, % at 10 µM; P05107+P11215; AID 1497;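 active = primary inhibition of 50% or more at 10 µM, then 40% or more on retest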
Pyk2 oligo antag – blocks oligomerization of human Pyk2 in cells; Q14289; Q293 cells, Pyk2 FERM NanoBiT luminescence; stronger effect = lower value; z-score (the deposit names both 25 µM and 10 µM); 0.83% of 99,000 active;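 active = Z-score of -3 or lower, scaled per plate to the spread of control and sample wells; inactive = z-score above -3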;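 note: negative z-score means lost luminescence so less FERM oligomerization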
Target sequence (Q14289 whole entry, looked up): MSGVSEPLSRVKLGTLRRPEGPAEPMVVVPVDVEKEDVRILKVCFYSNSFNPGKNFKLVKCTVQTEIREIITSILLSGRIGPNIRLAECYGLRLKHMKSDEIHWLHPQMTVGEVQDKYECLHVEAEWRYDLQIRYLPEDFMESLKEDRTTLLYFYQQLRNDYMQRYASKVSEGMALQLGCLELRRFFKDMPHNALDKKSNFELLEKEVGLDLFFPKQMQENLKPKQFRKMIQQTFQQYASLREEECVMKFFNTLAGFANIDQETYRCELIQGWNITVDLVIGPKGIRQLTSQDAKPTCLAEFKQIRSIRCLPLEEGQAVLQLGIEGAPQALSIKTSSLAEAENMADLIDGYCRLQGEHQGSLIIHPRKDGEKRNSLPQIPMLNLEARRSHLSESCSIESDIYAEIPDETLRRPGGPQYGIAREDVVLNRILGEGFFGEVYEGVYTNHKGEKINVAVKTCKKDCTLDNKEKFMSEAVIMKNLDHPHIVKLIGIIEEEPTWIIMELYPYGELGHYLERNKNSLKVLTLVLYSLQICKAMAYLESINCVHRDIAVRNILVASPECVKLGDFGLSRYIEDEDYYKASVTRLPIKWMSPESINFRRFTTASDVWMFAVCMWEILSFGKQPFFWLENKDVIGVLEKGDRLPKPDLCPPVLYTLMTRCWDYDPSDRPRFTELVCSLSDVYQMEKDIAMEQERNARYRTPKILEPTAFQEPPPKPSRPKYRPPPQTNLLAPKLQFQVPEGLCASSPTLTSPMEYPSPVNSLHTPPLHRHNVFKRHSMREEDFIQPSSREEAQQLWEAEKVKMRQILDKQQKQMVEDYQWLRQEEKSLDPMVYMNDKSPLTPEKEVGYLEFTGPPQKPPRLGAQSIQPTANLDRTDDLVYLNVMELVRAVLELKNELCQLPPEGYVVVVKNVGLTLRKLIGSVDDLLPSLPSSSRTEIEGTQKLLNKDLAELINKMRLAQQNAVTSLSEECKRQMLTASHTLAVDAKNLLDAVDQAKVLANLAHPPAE
* hit, by the source's call; . = no result given.

SMILES	FAK inh	Mac1 fbg enh	CD11b adhes inh	Pyk2 oligo antag
Cc1cc(=O)[nH]c(SCC(=O)Nc2ccc(Br)cc2)c1C#N	-3.2	-6.4	93.4*	-0.79
CC(C)Cc1csc(NC(=O)c2ccc(Cl)cc2)c1C(=O)O	.	-7.1	100.4*	.
CCOC(=O)c1c(NC(=O)c2ccco2)n(C2CCCCC2)c2nc3ccccc3nc12	0.0	-0.2	-1.2	-1.55
COc1ccc(S(=O)(=O)N(CCc2ccccc2)CC(=O)O)cc1	-1.5	-2.6	-42.3	0.87
CC(=O)Nc1ccccc1OCC(=O)c1cc(C)n(Cc2cccs2)c1C	.	-11.7	102.2*	2.23
CCN(CC)S(=O)(=O)c1ccc(Oc2ccccc2)cc1	1.2	-1.5	8.2	-1.62
O=C(CSC1=NCCS1)Nc1ccnc2ccccc12	.	-10.2	99.5*	-0.01
O=c1oc2ccc3ccccc3c2cc1-c1nc2ccccc2o1	19.0*	.	.	0.97
COc1ccc(C2CC(=O)c3cnc(NC(=O)c4ccccc4)nc3C2)cc1OC (stereo not drawn)	.	2.6	-8.3	.
COC(=O)c1ccccc1NC(=O)CSCC(=O)Nc1ccc(F)cc1	-0.6	-1.7	9.9	-0.63
CCc1ccc(OCC(=O)NC(NC(=S)Nc2ccc(C)cc2C)C(Cl)(Cl)Cl)cc1 (stereo not drawn)	-4.5	50.0*	-3.8	-0.06
O=C(OCc1csc(Nc2ccccc2)n1)c1ccc(Cl)cc1	.	-6.2	76.6	.
CC1CC(C)CN(C(=O)c2ccccc2Nc2ccc(SC(F)F)cc2)C1 (stereo not drawn)	4.6	.	.	-1.42
CCOC(=O)c1[nH]c2ccc(Br)cc2c1NC(=O)CNC	0.0	104.5*	-1.7	-1.57
Cc1ccccc1OC1C(=O)N(Cc2ccc3c(c2)OCO3)C1c1sccc1C (stereo not drawn)	0.5	.	.	-1.85
CCOC(=O)c1c(NC(=O)CSc2nnnn2C)sc(C)c1-c1ccc(C)cc1	.	-2.3	33.4	-4.24*
O=C(NCc1ccco1)c1sc(=S)n2c1[nH]c(=O)c1ccccc12	-4.5	-10.2	96.4*	0.82
Cc1ccc(Nc2nc3nonc3[nH]c2=O)cc1C	.	-11.0	99.5*	-1.61
CC(C)=C1C2CCC1C1C(=O)N(c3nc(-c4ccccc4)c(C)s3)C(=O)C21 (stereo not drawn)	.	-0.6	12.8	.
COc1cccc(C(c2nnnn2Cc2ccco2)N2CCN(c3cccc(C)c3C)CC2)c1OC (stereo not drawn)	-1.1	-4.4	1.5	-3.88*
O=C(Cc1csc(N2CCOCC2)n1)N/N=C/c1ccc(Cl)cc1Cl	2.4	-2.8	55.2*	0.32
CC(Sc1ccc(Cl)cc1)C(=O)Nc1ccc(S(=O)(=O)N2CCOCC2)cc1 (stereo not drawn)	-11.1	.	.	-1.19
CCOC(=O)c1ccc(NC(=O)c2ccc(C)c(S(=O)(=O)N3CCOCC3)c2)cc1	-1.1	-8.0	83.9*	-2.98
CCOC(=O)c1c(NC(=O)CSc2nnc3c(n2)[nH]c2ccccc23)sc2c1CCN(C)C2	19.6*	.	.	0.28
CCCCCNC(=O)c1ccc2c(=O)[nH]c3c(C(=O)NCC4CCCO4)sc(=S)n3c2c1 (stereo not drawn)	-5.5	-2.1	37.9	-1.52
SMILES	FAK inh	Mac1 fbg enh	CD11b adhes inh	Pyk2 oligo antag
COCCNc1nnc(SC(C)C(=O)Nc2ccc(-c3nc4ccc(C)cc4s3)cc2)s1 (stereo not drawn)	.	33.8	21.8	.
Cc1cccc(-n2[nH]c3c4c(ccc3c2=O)C(=O)c2ccccc2C4=O)c1	.	2.3	2.0	.
CCOc1ccc(S(=O)(=O)Nc2ccccc2C(=O)Nc2ccccc2N2CCOCC2)cc1	-0.7	4.9	-36.5	-3.13*
COCC(C)NC(=O)CSc1nc(-c2ccccc2)c(-c2ccccc2)o1 (stereo not drawn)	4.0	-2.6	10.9	-1.96
O=C(Nc1ccc2c(c1)CCC2)C1CCN(c2c3c(nc4ncnn24)CCC3)CC1	10.0	0.7	7.6	1.14
COC(=O)c1sccc1NC(=S)N1CC(C)CC(C)C1 (stereo not drawn)	-1.0	-0.4	-46.6	1.48
CC[n+]1c(/C=C2\C=C(C)CC(C)C2)sc2ccccc21 (stereo not drawn)	1.4	-5.8	59.2*	-0.81
[O-][n+]1c2c(c3c4non(O)c4ccc31)CCCC2	3.6	-5.9	96.0*	-1.38
CCN1CCN(S(=O)(=O)c2cc(OCC(=O)NC3CCCCC3)c(C)cc2Cl)CC1	-2.0	-5.3	58.5*	1.38
COc1cccc(C(c2nnnn2Cc2ccccc2)N2CCN(C(=O)c3ccco3)CC2)c1OC (stereo not drawn)	-0.8	1.4	-22.4	-0.55
O=S(=O)(Nc1ccc(S(=O)(=O)N2CCCCC2)cc1)c1ccc(Br)s1	-4.6	-11.2	90.6*	-1.39
Cn1c(SCC(=O)Nc2ccc3nc(SCC(=O)NC4CC4)sc3c2)nnc1-c1ccccc1	.	16.8	3.0	.
COn1c2c(c3c4no[n+]([O-])c4ccc31)CCCC2	2.3	29.8	2.6	-0.29
Oc1csc(Cc2nc(-c3ccc(-c4ccccc4)cc3)cs2)n1	-1.3	161.0*	-1.6	-0.1
CCc1ccc(NS(=O)(=O)c2ccc(OC)c(C)c2)cc1	-0.1	2.4	16.7	-3.34*
O=C(/C=C/c1ccccc1)NC(NC(=S)Nc1cc(Cl)ccc1Cl)C(Cl)(Cl)Cl (stereo not drawn)	-1.1	.	.	-0.36
CN(C(=O)c1cnc(N2CCN(c3ncccn3)CC2)c2ccccc12)c1ccc(Cl)cc1	4.1	1.5	0.1	-2.6
COC(=O)c1cc(CSc2nc3ccc(C)cc3[nH]2)oc1C	0.3	-7.6	52.1*	2.06
Cn1c(=O)[nH]c(=O)c2[nH]c(N(Cc3ccccc3)Cc3ccccc3)nc21	13.1	21.2	-7.4	-3.22*
CCCC(=O)N1CCN(c2ccc(NC(=O)c3cc4ccccc4o3)cc2Cl)CC1	2.4	-5.5	73.1	-2.7
COc1ccc(C(=O)Nc2ccc(S(=O)(=O)N3CCc4ccccc43)cc2)cc1	7.0	.	.	-3.15*
Nc1c(S(=O)(=O)c2cccs2)c2nc3ccccc3nc2n1/N=C/c1cccc(O)c1	2.6	-1.2	2.6	-3.25*
COc1cc2c(cc1OC)C(Nc1ccccc1)=NC(C)(C)C2	.	-0.5	6.5	.
COCc1cc(C)nc(N2CCN(Cc3ccccc3)CC2)c1C#N	-0.6	2.8	52.3*	-0.06
CCOC(=O)c1c(NC(=O)CSc2nnnn2-c2ccc(OC)cc2)sc(C)c1C	2.1	-6.3	63.4*	0.47
SMILES	FAK inh	Mac1 fbg enh	CD11b adhes inh	Pyk2 oligo antag
CN(C)S(=O)(=O)c1cccc(NC(=S)Nc2ccc(Cl)cc2Cl)c1	-1.3	-8.0	99.3*	0.96
CCOC(=O)c1nn(-c2ccc(F)cc2)c2c1CC/C2=C/c1ccccc1	.	13.1	-2.3	.
O=S(=O)(Nc1ncnc2sc3c(c12)CCC3)c1ccc(Cl)s1	1.2	-10.2	86.8*	-1.94
CC1(C(=O)OCC(=O)c2c[nH]c3ccccc23)CC1(Cl)Cl (stereo not drawn)	0.4	-2.8	-0.2	-2.32
O=C(Nc1ccccc1)c1cc2ccccc2o1	0.1	.	.	0.79
Cc1ccc(C(=O)C2(C)C3c4cc(Br)ccc4OC(=O)C32C(=O)c2ccco2)cc1 (stereo not drawn)	-1.2	.	.	-3.13*
CCCCCCSC1=C(C#N)C(c2ccc(O)cc2)CC(=O)N1 (stereo not drawn)	-1.2	-0.7	-5.8	-3.3*

Source: PubChem BioAssay (several laboratories)
